Screening results as filed in PubChem.
Compounds with a hit are over-represented: about 3.3% of the library has one in this group of screens.
AmpC inh no detg: qHTS Inhibitors of AmpC Beta-Lactamase (assay without detergent); AmpC nitrocefin hydrolysis, absorbance 480 nm, 0.0001% Triton; Potency, µM (top dose mostly 57.1 µM), hits mostly inhibitors; 330,000 compounds, 0.52% hits; AID 485341, 2010; further: nearly all actives have a fitted effect of over 20% in size
Target sequence (P00811 whole entry, looked up): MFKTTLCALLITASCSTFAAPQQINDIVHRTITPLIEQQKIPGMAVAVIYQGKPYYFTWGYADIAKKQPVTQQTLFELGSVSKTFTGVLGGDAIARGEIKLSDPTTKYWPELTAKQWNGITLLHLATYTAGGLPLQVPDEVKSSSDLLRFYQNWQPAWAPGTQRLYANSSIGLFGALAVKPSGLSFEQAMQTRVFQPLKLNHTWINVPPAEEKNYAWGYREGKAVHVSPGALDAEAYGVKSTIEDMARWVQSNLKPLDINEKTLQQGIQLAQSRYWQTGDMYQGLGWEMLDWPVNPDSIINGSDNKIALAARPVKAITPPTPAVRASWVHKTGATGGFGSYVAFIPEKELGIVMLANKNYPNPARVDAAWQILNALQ
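AmpC (5.3 nM in the dispensed reagent) in 20 mM phosphate pH 7.0 with 0.01% (detergent screen) or 0.0001% Triton X-100 was preincubated with compounds for 15 min at room temperature. Nitrocefin was then added from an 800 uM solution, and hydrolysis was followed at 480 nm.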
AmpC inh detg: qHTS Inhibitors of AmpC Beta-Lactamase (assay with detergent); AmpC hydrolysis of nitrocefin, absorbance 480 nm, 0.01% Triton; Potency, µM (top dose mostly 114 µM), actives largely listed as inhibitors; 370,000 compounds, 0.041% hits; AID 485294, 2010; further: nearly all actives have a fitted effect of over 25% in size
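20 mM phosphate pH 7.0 + 0.01% (detergent screen) or 0.0001% Triton X-100; 5.3 nM AmpC reagent; cpd preinc 15 min RT; nitrocefin (800 uM stock) to start; A480 q20 s × 4 min; Activity was normalised to no-enzyme and no-compound control wells.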
Sm TGR inh: qHTS Assay for the Inhibitors of Schistosoma Mansoni Peroxiredoxins | Schistosoma mansoni thioredoxin glutathione reductase (TGR), Q962Y6 | purified TGR, DTNB reduction, TNB absorbance 405 nm | Potency, µM (top dose mostly 114 µM), hits mostly inhibitors | 360,000 compounds, 3% hits | AID 485364, 2010; further: nearly all actives have a fitted effect of over 60% in size
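Kinetic colorimetric format: TGR-catalysed, NADPH-driven DTNB reduction monitored via TNB absorbance. Enzyme dispensed at 20 nM; compound exposure 15 min at room temperature before reaction start.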
Numbers stand for hits; . = inactive; ? = inconclusive; / = not tested or not shown; ! = a repeat was not active; [ ] = dose if it differs, or a comment. The call rests on the fitted dose curve; in most records, active means well fitted curve in the direction sought with a large enough effect; inconclusive means small, poorly fitted or top-dose-only effect, or another doubt; inactive means no such curve, though single readings can be large; an effect the other way counts as inactive or inconclusive.

SMILES	AmpC inh no detg	AmpC inh detg	Sm TGR inh
C=C1CC[C@@H]2[C@](C)(CO)[C@H](O)CC[C@@]2(C)[C@@H]1/C=C/C1=CCOC1=O	.	.	39.8µM
COc1ccccc1NC(=O)/C=C\c1ccco1	.	.	2.51µM
CCOc1ccc(S(=O)(=O)Nc2ccc(C(=O)NCC(c3ccco3)N3CCCCC3)cc2)cc1 (stereo not given)	.	?	.
COc1ccc2nc(NC(=O)c3nc(S(=O)(=O)Cc4ccccc4F)ncc3Cl)sc2c1	/	.	.
CCN1C(C(=O)c2ccccc2)=C(OC(=O)COc2ccc(OC)cc2)c2ccccc2S1(=O)=O	/	.	11.2µM
COC1(OC)N=C(N)C2(C#N)C(c3ccccc3)NC(C)=CC12C#N (stereo not given)	.	.	.
COc1ccc(N2CCN(S(=O)(=O)CCNC(=O)c3ccc(C(F)(F)F)cc3)CC2)cc1	/	.	.
O=C(Nc1ccc2oc(-c3cccnc3)nc2c1)c1ccc(-c2ccccc2)o1	/	.	35µM
CCN(CC)S(=O)(=O)c1cc(NC(=O)CN2C(=O)NC(C)(c3ccccc3)C2=O)ccc1C (stereo not given)	.	.	.
COc1ccc(NC(=O)CN(Cc2ccco2)Cc2ccco2)cc1S(=O)(=O)N1CCCCC1	.	.	.
CSc1oc(-c2ccco2)nc1S(=O)(=O)c1ccccc1	.	?	35.5µM
Cc1ccc(NC(=O)C2CCCN2C(=O)c2cccs2)c(C)c1 (stereo not given)	.	.	.
Cc1ccc(Nc2nc3ccccc3c3nnc(C)n23)c(C)c1	/	?	.
CCC1Oc2ccccc2N(CC(=O)NC2CCCCC2C)C1=O (stereo not given)	.	.	.
COc1ccc(NC(=O)CSc2ncccc2C(=O)O)cc1OC	/	.	.
O=C(Nc1nc2n(n1)C(c1ccccc1)C=C(c1ccc(Cl)cc1)N2)c1ccco1 (stereo not given)	/	.	14µM
CC(C)CNS(=O)(=O)c1ccc(CCC(=O)NCc2ccco2)cc1	.	.	44.7µM
Cc1cc(C)c2nc(SCC(=O)N3CC(=O)Nc4ccccc43)c(C#N)cc2c1	3.5µM	.	.
COCCCNC(=O)C1CCN(c2ncnc3c2nc2n3CCCCC2)CC1	/	.	.
CC(C)Cn1nc(C(=O)NCc2ccccc2CN2CCCC2)c2ccccc2c1=O	.	.	28µM
Cc1ccc(C(=O)c2coc3c2C(=O)C(=O)c2ccccc2-3)cc1	.	.	?
Cc1cc(C(C)(C)C)cc(C)c1COC(=O)CN1C(=O)NC2(CCCC2)C1=O	.	.	.
Cc1cccc(CCNC(=O)c2nc(-c3ccc(Cl)cc3)n3c2CCCCC3)c1	/	.	.
O=c1[nH]c(C2CCCN(S(=O)(=O)c3cccc(F)c3)C2)nc2c1nnn2Cc1ccccc1 (stereo not given)	.	.	.
COc1ccc(-c2nc3ccccc3c(=O)n2CCOc2ccccc2C)cc1	.	.	.
SMILES	AmpC inh no detg	AmpC inh detg	Sm TGR inh
N#Cc1nc(COc2ccc(F)cc2)oc1NCCCn1ccnc1	.	.	.
Cc1ccc(S(=O)(=O)Cn2nnnc2CN(Cc2ccco2)CC2CCCO2)cc1 (stereo not given)	.	?	28µM
COc1ccc(C(=O)CCNc2ccc3c(c2)OCCO3)cc1	.	.	14.1µM
CC(C)(C)OC(=O)CN1C(=O)S/C(=C\c2ccc(-c3cccc(C(=O)O)c3)o2)C1=O	.	.	.
CC(=O)c1cc(-c2ccccc2)n(CC(=O)N2CCC(C)CC2)c1C	.	?	.
N#C/C=C/N1CCN(C(=O)c2ccco2)CC1	.	.	.
CN(C)c1ncc(/C=C2/C(=O)NC(=S)N(C3CCCCC3)C2=O)cn1	.	.	/
CCC(=O)N1CCN(c2ccc(NC(=O)c3ccc([N+](=O)[O-])o3)cc2)CC1	.	.	28µM
Cc1ccccc1CSc1nnc(-c2ccncc2)n1C	.	.	.
O=C(N=C1SC2CS(=O)(=O)CC2N1Cc1ccccc1Cl)C1CC1 (stereo not given)	.	.	.
O=C(O)c1ccc(N2C(=O)CC(N3CCN(c4cccc(C(F)(F)F)c4)CC3)C2=O)cc1 (stereo not given)	.	.	89µM
O=C1CN(S(=O)(=O)c2ccc([N+](=O)[O-])cc2)CC(=O)N1	.	.	?
Cc1ccc2c(c1)N(C(=O)CCC(=O)N1CCC(C(N)=O)CC1)CC(C)O2 (stereo not given)	.	.	.
CSc1ncc(CN2CCCCC2C(=O)Nc2ccc(Oc3ccccc3)nc2)cn1 (stereo not given)	.	.	.
O=c1[nH]c2ccc(NCc3ccccc3OCc3ccc(Cl)cc3)cc2[nH]1	.	.	?
O=C(/C=C/c1ccco1)Nc1ccc(N2CCCC2)cc1	.	.	.
CCOc1ccccc1-n1nnnc1SCC(=O)N1CCCC1=O	.	/	/
CCCCOc1ccc(C(O)(CCC)CCN2CCOCC2)cc1 (stereo not given)	.	.	40µM
CCN1CCCC1CNC(=O)c1cc2cc(F)ccc2[nH]1 (stereo not given)	.	.	.
CCCCN1C(=O)/C(=C/c2ccc(N3CCCCCC3)cc2)C(=O)NC1=S	.	.	?
CS/C(=C\[N+](=O)[O-])Nc1ccc(Cl)cc1	.	.	0.1µM
CCCCC1(C(=O)OCC)CC(CSC(=N)N)OC1=O (stereo not given)	.	.	/
COCCNC(=S)Nc1ccc2nc(N3CCN(C)CC3)cc(C)c2c1	.	.	40µM
CCN(CC)c1ccc(/C=C2\NC(=O)NC2=O)cc1	.	.	.
COC(=O)N1CC(c2ccccc2)CC1=O (stereo not given)	.	?	.
SMILES	AmpC inh no detg	AmpC inh detg	Sm TGR inh
Cc1ccc(NC(=O)CSCC(=O)Nc2ncc3c(n2)CC(c2ccco2)CC3=O)cc1 (stereo not given)	.	.	50µM
Cc1ccc(/C=N/NC(=O)CN(Cc2ccccc2)S(=O)(=O)c2ccc3c(c2)OCCO3)cc1	.	.	.
CCCCOc1ccc(N=Cc2cccs2)cc1	.	.	.
COc1ccccc1C1c2[nH]c3ccccc3c2C[C@H]2C(=O)N(C3CCN(Cc4ccccc4)CC3)CC(=O)N12 (stereo not given in full)	.	.	.
Cc1nc(-c2ccc(-n3nncc3-c3ccco3)cc2)cs1	.	.	50.1µM
COc1ccc(OC)c(N2C(=O)/C(=C/c3ccco3)C(=O)NC2=S)c1	18µM	50µM	32µM
COc1ccc(CCN(C)C(=O)CCNC(=O)c2ccc(Br)cc2)cc1OC	.	.	.
CS(=O)(=O)Nc1nc2n(n1)C(c1ccccc1)C=C(c1ccc(Br)cc1)N2 (stereo not given)	.	.	22µM
Cc1noc(C)c1S(=O)(=O)N(Cc1ccccc1)C(C)C	.	.	.
COc1ccc(-c2nnc(SCC(=O)Nc3ccc(C(C)=O)cc3)nc2-c2ccc(OC)cc2)cc1	/	.	.
COc1cc(C(=O)NC2(C(F)(F)F)C(=O)NC(C)=C2C#N)cc(OC)c1OC (stereo not given)	/	.	.
CC(C)(CNC(=O)CCNC(=O)c1ccc(Br)cc1)N1CCOCC1	.	.	.
COc1ccc(OC)c(CCNC(=O)c2c3c(nc4ccccc24)C(=O)N(C2CCCCC2)C3)c1	/	.	.
COc1ccccc1-c1cnn2c(NC3CCCC3)cc(C)nc12	.	.	.
CCN1/C(=C/C=C/C=C/C=C/c2sc3ccccc3[n+]2CC)Sc2ccccc21	.	.	40µM
